The supplement of paper PMC4371806
The full ranking holds about 2,300 compounds; the median of “plate-normalized OD600 growth (mean of duplicates)” is about 0.29, and the lowest 2% start at about 0.22. For the sample, the lowest values were picked, then their nearest neighbours and some compounds at random.

System: Escherichia coli BW25113
Test: plate-normalized OD600 growth (mean of duplicates) (OD600 (normalized)); higher = more growth (less inhibition)
Conditions: 10 µM
Method: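 E. coli BW25113 in LB (100 µl, 96-well, no shaking) was exposed to 10 µM of each compound from a ~30,000-member library and grown at 37°C for 24 h or 15°C for 48 h, in duplicate. Growth was read as OD600 and the duplicate ODs were normalized across screening plates to correct plate-to-plate variation. Hits were >3σ below the mean OD600 at 15°C and <2σ below the mean at 37°C.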

| SMILES | plate-normalized OD600 growth (temperature: 15°C, 48 h) | plate-normalized OD600 growth (temperature: 37°C, 24 h) |
| --- | --- | --- |
| O=C(COc1ccccc1[N+](=O)[O-])Nc1ccccn1 | 0.24 | 0.619 |
| CC(C)c1ncc(C(O)c2cccc3ccccc23)n1C (stereo not drawn) | 0.249 | 0.63 |
| c1ccc2c(c1)OCCCOc1ccccc1OCCCO2 | 0.251 | 0.607 |
| CC(C)(C)OC(=O)NC(Cc1ccc(OCc2ccccc2)cc1)C(=O)O (stereo not drawn) | 0.26 | 0.615 |
| Cc1cc(=O)oc2n[nH]c(-c3ccccc3)c12 | 0.258 | 0.64 |
| O=C(Nc1ccc(Cl)cc1Cl)c1cnccn1 | 0.245 | 0.607 |
| CCOC(=O)C(=CNNc1ccnc2cc(Cl)ccc12)C(=O)OCC | 0.26 | 0.616 |
| O=C(CC1CCC1)Nc1cc(Cl)ccc1Cl | 0.256 | 0.619 |
| Nc1[nH]c(=O)c(CO)c(N)c1S(=O)(=O)c1ccccc1 | 0.211 | 0.632 |
| O=C(O)c1cccc(N=Cc2ccc(OCc3ccc(F)cc3)cc2)c1 | 0.225 | 0.684 |
| c1ccc(OCCOc2ccccn2)nc1 | 0.25 | 0.612 |
| O=C(NCCSCc1ccco1)c1ccc(Cl)cc1 | 0.25 | 0.605 |
| COc1ccc(Cc2nnc(-c3ccc(-c4cccs4)s3)o2)cc1 | 0.258 | 0.615 |
| COc1ccc(C2SCC(=O)N2CCN2CCCCC2)cc1 (stereo not drawn) | 0.238 | 0.618 |
| CC12CCC(C1)C(C)(C)C2NC(=O)c1cccs1 (stereo not drawn) | 0.26 | 0.639 |
| COc1cc(NC(=S)N2CCN(c3ccccc3OC)CC2)c(OC)cc1Cl | 0.231 | 0.614 |
| CC(C)CC(=O)N(NC(=O)c1ccccc1)c1ccccc1 | 0.22 | 0.615 |
| COc1ccc(C(=O)NCC(=O)N/N=C(\C)c2cccc(N)c2)cc1OC | 0.249 | 0.633 |
| Cc1cc(C(O)(C(F)(F)F)C(F)(F)F)cc(C)c1O | 0.249 | 0.618 |
| C/C(=C\C(=O)Nc1ccc(F)cc1)Nc1ccc(F)cc1 | 0.253 | 0.613 |
| O=C(c1ccco1)N1CCC(c2ccccc2)C1 (stereo not drawn) | 0.201 | 0.642 |
| Cc1ccc(S(=O)(=O)N=C(Nc2ccc(O)c(Cl)c2)c2ccccc2)cc1 | 0.232 | 0.618 |
| COc1ccc(S(=O)(=O)N(Cc2ccccc2)c2ccccc2C(=O)N/N=C(\C)c2ccccc2O)cc1 | 0.259 | 0.618 |
| COC(=O)CN1C(=O)C2(C(C#N)=C(N)Oc3n[nH]c(C)c32)c2ccccc21 (stereo not drawn) | 0.207 | 0.65 |
| O=C(NNC(=O)c1ccccc1OCc1ccccc1)c1ccc(Cl)c(Cl)c1 | 0.216 | 0.606 |

| SMILES | plate-normalized OD600 growth (temperature: 15°C, 48 h) | plate-normalized OD600 growth (temperature: 37°C, 24 h) |
| --- | --- | --- |
| Cc1ccc(N=Cc2ccc(Sc3nc4ccccc4s3)o2)cc1 | 0.245 | 0.625 |
| O=[N+]([O-])c1ccc2c(c1)S(=O)(=O)N=C2Nc1cc(Cl)ccc1Cl | 0.251 | 0.626 |
| CCOc1ccc(C(C)(C)C(=O)Nc2ccc(C(=O)/C=C/c3ccco3)cc2)cc1 | 0.266 | 0.639 |
| Nc1c(C(=O)c2ccc(Br)cc2)sc2nc(-c3cccs3)cc(C(F)(F)F)c12 | 0.142 | 0.578 |
| NC(=O)C1CCN(CCC(=O)Nc2ccccc2)CC1 | 0.208 | 0.651 |
| Nc1ccccc1C(=O)Nc1cc(C(=O)O)cc(C(=O)O)c1 | 0.232 | 0.625 |
| Clc1ccc2nc(N3CCOCC3)nc(-c3ccccc3)c2c1 | 0.251 | 0.61 |
| O=C(CSc1nc2ccccc2[nH]1)Nc1nc2ccccc2s1 | 0.244 | 0.604 |
| Cc1nc(Nc2ccc(F)cc2)c2oc3ccccc3c2n1 | 0.245 | 0.613 |
| CC(C)Nc1nc(Cl)nc(Nc2cccc(C(F)(F)F)c2)n1 | 0.262 | 0.62 |
| CCN=C(NCC)SC1CC(=O)N(c2ccc(C(=O)O)cc2)C1=O (stereo not drawn) | 0.246 | 0.617 |
| C/C(=N/NC(=O)COc1cccc(Cl)c1)c1ccc(Cl)cc1 | 0.248 | 0.631 |
| Cc1ccccc1OCC(=O)Nc1cccc(N2C(=O)c3ccccc3C2=O)c1 | 0.235 | 0.661 |
| O=C(NCc1csc(-c2cccs2)n1)C1=Cc2ccccc2OC1 | 0.243 | 0.593 |
| CCC(=O)Nc1nc2ccc(C)cc2s1 | 0.246 | 0.603 |
| CC(C)CSc1ncnc2scc(-c3ccccc3)c12 | 0.235 | 0.631 |
| COc1ccc(-c2cc(C(F)(F)F)n3nc(C(=O)NC(C)(C)C)c(Cl)c3n2)cc1OC | 0.245 | 0.619 |
| CCN1CCN(CCC(=O)Nc2ccccc2)CC1 | 0.228 | 0.624 |
| O=C(CC(=O)Nc1cccc(Cl)c1)N/N=C\c1ccccc1 | 0.246 | 0.616 |
| COc1ccccc1Oc1ccc(C(F)(F)F)cc1NC(=O)NC(=O)c1ccccc1F | 0.265 | 0.619 |
| CCCc1ccc(OCC(=O)NNC(=S)Nc2ccccc2)cc1 | 0.244 | 0.618 |
| Cc1cc(O)c(C)c(O)c1/C=N/NC(=O)CNC(=O)c1ccco1 | 0.245 | 0.61 |
| N/C(=N/OC(=O)c1ccccc1)c1ccc(-c2csnn2)cc1 | 0.252 | 0.6 |
| Cc1nc(-c2ccccn2)nc(NCCNc2cccc(C(F)(F)F)n2)c1Cl | 0.257 | 0.626 |
